Several values for one entry are separate records, joined by “and”; a condition that tells them apart may be missing. Identical values can stand only once. The whole screen tested about 650,000 compounds, of which about 5,900 (0.91%) were called active. This is one part of a sample in which actives are shown more often than they occur. No stated cut-off is given here; in the data, active means inhibition above about 50%; inactive means the rest. Some compounds were tested as several samples or in several runs, with calls that do not always agree.

A word on the inhibition: it is the drop in the measured response relative to a control, in per cent.

The target of this assay is Microphthalmia-associated transcription factor (Homo sapiens) (UniProt O75030). In words: MITF inhibitors, primary screen, biochemical, AlphaScreen, human (AID 1259374).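 Further: 0% = vehicle wells with protein.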 The note with it: AlphaScreen MITF homodimerization, bead proximity signal; at 2.6 µM; stronger effect = higher value. In general terms: Alpha assays give light when donor and acceptor beads are brought close together.
Microphthalmia-associated transcription factor (Homo sapiens), sequence (O75030 whole entry, looked up): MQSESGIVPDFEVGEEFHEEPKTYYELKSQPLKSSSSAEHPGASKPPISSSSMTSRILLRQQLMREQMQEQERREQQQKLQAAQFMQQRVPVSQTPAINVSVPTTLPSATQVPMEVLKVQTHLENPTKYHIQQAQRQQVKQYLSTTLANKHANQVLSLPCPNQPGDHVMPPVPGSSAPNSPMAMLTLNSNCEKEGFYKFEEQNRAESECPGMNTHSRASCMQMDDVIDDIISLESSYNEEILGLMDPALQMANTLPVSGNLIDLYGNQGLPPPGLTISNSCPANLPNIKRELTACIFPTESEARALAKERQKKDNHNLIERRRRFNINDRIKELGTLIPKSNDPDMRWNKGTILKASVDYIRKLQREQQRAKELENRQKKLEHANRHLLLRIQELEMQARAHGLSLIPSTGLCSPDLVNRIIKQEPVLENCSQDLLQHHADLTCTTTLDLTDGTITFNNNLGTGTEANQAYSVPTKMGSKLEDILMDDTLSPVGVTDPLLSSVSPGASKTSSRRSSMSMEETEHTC
On to `CCCCCCC1CCC(C(=O)Oc2ccc(C(=O)OCC)cc2)CC1` (centres undefined), for which the inhibition is 7.45% (inactive). As for `COc1ccccc1CNC(=O)c1ccccc1Br`, the figure is 7.79% (inactive); as for `Oc1c(CN2CCCC2)cc(COCc2ccccc2)c2cccnc12`, 74.4% (active); as for `CC(C)C(c1nnnn1C(C)C)N1CCN(c2ccccc2F)CC1` (centres undefined), 7.59% (inactive). As for `CC(C)CC(=O)N1CCc2ccccc21`, the figure is 5.19% (inactive).

With `C/C(=N\NC(=O)CCCc1cc2ccccc2[nH]1)c1ccncc1`, the inhibition is 12.8% (inactive). Consider `CCOCc1nnc(NC(=O)C2CC(=O)N(c3ccc(C)cc3)C2)s1` (centres undefined), for which the inhibition was 9.92% (inactive).

For the molecule `COCCN1C(=O)/C(=C/c2cc(OC)c(O)c([N+](=O)[O-])c2)SC1=S`, the inhibition is 14.8% (inactive). The same measure for `COc1ccc(-c2nc3ccccc3[nH]2)cc1OC`: 10.1% (inactive). As for `N#CCN1C(=O)C(=O)/C(=C(/O)c2ccccc2)C1c1ccccn1` (centres undefined), the figure is 19.8% (inactive). The same measure for `c1cncc(CCNc2ccc3ncc(-c4cccc5ccccc45)n3n2)c1`: -3.61% (inactive); for `COc1ccc(CN2CCN(C3CCC(C)CC3)CC2)c(OC)c1OC` (centres undefined): 63.1% (active); for `COCCN(C(=O)CN1C(=O)c2ccccc2C1=O)C1(C(=O)Nc2ccccc2)CCCC1`: 11.4% (inactive).

Regarding `COCCn1nnnc1C(c1ccc(F)cc1)N1CCN(c2ccccc2OC)CC1` (centres undefined), the inhibition is -3.53% (inactive). Take `CNC(=O)COC(=O)/C=C/c1ccc(C)o1`: the inhibition was 18.9% (inactive). As for `CCCCC(=O)NCc1ccc(F)cc1`, the figure is 56.8% (active); as for `CCOC(=O)C(CCOc1cccc(CC)c1)C(=O)OCC`, -23.7% (inactive). Turning to `Cc1ccc(Cl)c(OCCCCN2CCNCC2)c1`, the inhibition is 41.9% (inactive). As for `CCc1ccc(NS(=O)(=O)c2ccc3c(c2)CCN3C(=O)C2CC2)cc1`, the figure is 2.16% (inactive); as for `O=C(CCN1C(=O)C2C3C=CC(C3)C2C1=O)Nc1ncc(S(=O)(=O)c2ccc([N+](=O)[O-])cc2)s1` (centres undefined), 2.57% (inactive); as for `CCc1nnc(NC(=O)CSc2nnc(-c3ccccn3)n2-c2ccccc2C)s1`, 1.39% (inactive). As for `COc1ccc(-c2nc3n(c2NC(C)(C)C)CCNC3)cc1`, the figure is 0.05% (inactive).

On to `COc1cc(Br)cc(/C=N\NC(=O)c2ccc(C)nc2)c1O`, for which the inhibition was 60.8% (active). As for `CN1CCN(c2nccnc2-c2cccc(C(=O)NCCO)c2)CC1`, the figure is 4.98% (inactive); as for `C[C@H](O)[C@H]1NC(=O)[C@H]2CN(C(=O)c3ccccc3)CCN2C1=O`, -12.5% (inactive); as for `CCOC(=O)C1CCCN(c2c(OCC)c(=O)c2=O)C1` (centres undefined), -5.33% (inactive).

`COc1ccc(N(CC(=O)N2CCN(C)CC2)S(C)(=O)=O)cc1`: the inhibition is 13.7% (inactive). The same measure for `COCc1nc2ccccc2n1CCc1noc(-c2ccco2)n1`: 82% (active); for `CN1CCC(N2CCN(c3ccccc3Cl)CC2)CC1`: 55.2% (active). As for `CCOc1cc(CN2CCN(C(=O)c3ccccc3F)CC2)ccc1OC`, the figure is 34.4% (inactive). For the molecule `COc1ccc(CN(C)CC(=O)N2CCc3ccccc32)cc1OC`, the inhibition was 0.1% (inactive).

For `CCCN1CCc2nc(NC(=O)COc3ccc(Cl)cc3Cl)sc2C1`, the inhibition is 4.61% (inactive). Turning to `CCOC(=O)c1ccc(-n2c(=S)sc3c2nc(SCC(=O)N2CCCC2)n2c4ccccc4nc32)cc1`, the inhibition is -3.4% (inactive). Consider `CC[C@@H]1NC(=O)[C@H]2CN(C(=O)c3cccs3)CCN2C1=O`, for which the inhibition is 14.5% (inactive). Regarding `CN(CCc1ccccn1)Cc1cccnc1`, the inhibition was 73.8% (active). For the molecule `CCC1CN(Cc2ccccn2)Cc2ccc(Cl)cc2O1` (centres undefined), the inhibition is -11.7% (inactive). Turning to `CCN1C(=O)/C(=C/c2ccc(-c3ccc(Br)cc3)o2)N(CC)C1=S`, the inhibition is -10.4% (inactive). As for `Cc1cc(NC(=O)Cc2ccccc2)n(-c2nc(C)c(C)c(=O)[nH]2)n1`, the figure is 24.5% (inactive). For the molecule `Cn1cnnc1SCC(=O)N1CCN(c2ccccc2)CC1`, the inhibition was 1.28% (inactive). The same measure for `CN(C)CCNC(=O)c1ccc(-c2cnc3c(NCc4ccc(F)cc4)nccn23)cc1`: -23.3% (inactive); for `CCN(C(=O)Cc1nc(N)n[nH]1)C1(C(=O)Nc2ccccc2)CCCCC1`: 68.5% (active). As for `COc1cc(OC)c(OC)cc1CN1CCN(C(=O)c2ccccc2F)CC1`, the figure is 17.8% (inactive). Regarding `Cn1c(=NC(=O)CCOc2ccccc2)sc2cc(Br)ccc21`, the inhibition was 3.97% (inactive). As for `CNCC(O)c1ccc(O)c(O)c1` (centres undefined), the inhibition is 83.8% (active) and -4.84% (inactive) and -7.17% (inactive). As for `CN(CC(=O)Nc1ccccc1F)CC(=O)Nc1ccccc1Br`, the figure is -2.33% (inactive). As for `O=C(CSc1ncnc2ccccc12)Nc1nc2ccccc2s1`, the figure is 4.66% (inactive). With `CCOC(=O)c1c(NC(=O)c2ccc(OC)cc2OC)sc(C(C)=O)c1C`, the inhibition was 7.53% (inactive). The same measure for `COc1ccc(/C=C2/C(=O)NC(=O)N(c3ccccc3C)C2=O)cc1OC`: 1.35% (inactive). As for `O=C(c1cccnc1N1CCC(Cc2ccccc2)CC1)N1CCCCC1`, the figure is 11.1% (inactive); as for `Cc1c2c(c(O)c3c(O)cccc13)C(=O)OC2[C@@H]1C(N(C)C)C(O)=C(C(N)=O)C(=O)[C@H]1O` (some centres undefined), 108% (active).

For `CNC(=O)c1c(NC(=O)C2CCCCC2)sc2c1CCC(C)C2` (centres undefined), the inhibition is -7.36% (inactive). As for `O=C(C1CCN(c2nc3ccccc3n3cccc23)CC1)N1CCN(c2ccccn2)CC1`, the figure is 10.7% (inactive). With `O=C1Nc2c(Cl)cc(Cl)cc2/C1=N\N=C\c1ccc(O)c(O)c1O`, the inhibition is 80.2% (active). As for `Cc1ccc(NC(=O)C(C)C2Sc3ccccc3NC2=O)c(C)c1` (centres undefined), the inhibition was 9.32% (inactive). The same measure for `Cc1ccc(N2CCN(Cc3cccnc3)CC2)cc1`: 9.13% (inactive); for `CN1CCN(Cc2c(O)ccc3c2O/C(=C\c2ccccc2Cl)C3=O)CC1`: 2.25% (inactive); for `COC(=O)c1sc2nc(C)[nH]c(=O)c2c1C`: -2% (inactive). Take `OC1CCCN(Cc2cccc(Cl)c2)C1` (centres undefined): the inhibition was -10.4% (inactive). The same measure for `O=C(c1ccccc1F)N1CCN(C2CCCC2)CC1`: 29.8% (inactive).

The values above are taken from PubChem BioAssay AID1259374 (The Scripps Research Institute Molecular Screening Center, 2018).
